TROY signal inh – inhibitors of TROY-dependent NF-kB signaling; Q293 LMP1-TROYcd NF-kB luciferase reporter, 4 h; hit rate 0.98% among 360,000; inhibition, % at 10 µM; AID 1347056;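 active = compounds whose plate-normalised and pattern-corrected inhibition of the luciferase reporter signal at the single screening dose is 50% or more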
KKLEB cytotox – CF airway cell cytotoxicity counter-screen. KKLEB CF airway cells viability, ATPlite luminescence, overnight; hits give low values; cells stimulated with P. aeruginosa culture filtrate. activity change (cytotoxicity), % at 5 µM. hit rate 0.36% among 360,000;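 active = corrected activity change at or below -50% at 5 µM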
Peg3 prom inh – inhibitors of Peg3 promoter; HeLa PEG-Prom luciferase reporter, luminescence, overnight; inhibition, % at 20 µM; hit rate 1.7% among 360,000; AID 588405;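 active = inhibition of at least 50% at 20 µM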
CF NFkB inh – blocks PAF-induced NF-kB reporter in cystic fibrosis cells; KKLEB NF-kB-GFP reporter, GFP fluorescence overnight; inhibition, % at 5 µM; hit rate 0.86% among 360,000;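 active = at least 50% inhibition at 5 µM, scaled per plate between neutral and stimulator controls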;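 note: PAF is a Pseudomonas aeruginosa culture filtrate used as stimulus; plate controls were PAF-stimulated DMSO wells for no effect and unstimulated DMSO wells for full effect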
HIF-2a inh – inhibitors of HIF-2a; 786-0 RCC cells HIF-2a reporter, luciferase luminescence, overnight; inhibition, % at 18.8 µM; hit rate 0.72% among 360,000; AID 624352;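 active = inhibition of the luminescence signal of 40% or more relative to plate controls, in a single-dose primary screen at 18.75 µM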
TWEAK-Fn14 inh – TWEAK-Fn14 signaling inhibition. TWEAK-stimulated Fn14 reporter cells, luciferase luminescence, 8 h. inhibition, % at 10 µM. hit rate 2% among 360,000. AID 1159606; in the data active = inhibition above about 50%
Starred values were filed as active, the others as inactive; . = no result given. Sampled rows, rich in hits. Any-hit rate of the full collection: about 4%.

SMILES | TROY signal inh | KKLEB cytotox | Peg3 prom inh | CF NFkB inh | HIF-2a inh | TWEAK-Fn14 inh
CCCc1cc(-c2[nH]ncc2-c2ccc(C(=O)OCC)o2)c(O)cc1O | 34 | 10 | 40 | 37 | -11 | 59*
COc1ccc(-c2cc3cc4c(cc3cn2)OCO4)cc1 | 17 | -15 | -124 | -31 | -136 | 54*
CCn1c(SCC(=O)Nc2nc(-c3ccc(C)cc3)cs2)nnc1-c1ccccc1O | 50* | 18 | -19 | -31 | -19 | 47
O=C(N/N=C/c1sc(N2CCOCC2)nc1-c1ccccc1)c1ccccc1Cl | 8 | 2 | -2 | 21 | 4 | -7
O=C(CCCN1C(=O)/C(=C\c2cccs2)SC1=S)Nc1ccc(O)cc1C(=O)O | 33 | 6 | 53* | 16 | 32 | 20
COc1cc(OC)c(C=O)c(OC(=O)N2CCOCC2)c1 | -2 | 2 | 25 | -5 | 10 | 4
COC(=O)c1cc(=O)n(-c2ccccc2)c(=Nc2ccccc2)s1 | -6 | 3 | 33 | 21 | 30 | 23
CC(C)(C)c1ccc(C(=O)CCC(=O)NCc2ccccc2)cc1 | 5 | -1 | 4 | 16 | -4 | -1
COc1cccc(-n2nnc3c(=O)n(Cc4ccc(Cl)cc4)cnc32)c1 | -34 | -1 | -32 | -13 | -39 | -24
Cc1ccccc1C(=O)Oc1cccc(Nc2ncnc3ccccc23)c1 | 51* | 2 | -23 | 14 | -2 | 53*
Cc1nn(Cc2c(Cl)cccc2Cl)c(C)c1NC(=O)c1cn(-c2ccccc2)nc1-c1ccccc1 | 27 | -42 | 115* | 23 | 34 | 70*
O=C(O)c1ccc(Nc2ncnc3scc(-c4ccccc4)c23)cc1 | 18 | -8 | 0 | 41 | 23 | 55*
CCC1Oc2ccc(C)cc2N(CC(=O)NCc2ccco2)C1=O (configuration not stated) | 8 | -18 | 6 | -1 | 16 | -2
O=C1CSC(=S)N1c1cccc(O)c1 | 31 | -18 | 32 | 43 | 48* | 76*
O=C(Nc1ccc(-c2nc3ccccc3[nH]2)cc1)c1ccccc1NS(=O)(=O)c1ccc(F)cc1 | 58* | -20 | -18 | -17 | -48 | 8
C=CCn1c(SCC(=O)Nc2ccccc2OC)nc2c([nH]c3ccccc32)c1=O | 19 | -57* | 7 | 55* | 15 | -2
O=C(NCc1nc(-c2ccc(C(F)(F)F)cc2)no1)c1cccs1 | -5 | -1 | -3 | -7 | -6 | -6
Cc1cc(C(=O)COC(=O)c2ccc(O)cc2)c(C)n1-c1ccccc1F | 84* | 6 | -195 | -14 | -38 | 75*
Cc1ccc(C)c(Cn2nc(-c3ccccc3)ccc2=O)c1 | 56* | -2 | 49 | -6 | 18 | -18
COc1ccccc1N1CCN(C(=S)Nc2ccc(F)cc2)CC1 | 53* | -5 | 5 | -15 | 6 | 37
COc1ccc([C@H]2CC(=O)C=C(c3cccc(C#N)c3)C2)cc1 | -15 | -3 | -16 | 8 | -65 | -23
Cc1cc(C)c(-c2c(O)c3cccc4c3n(c2=O)CCC4)c(C)c1 | 3 | 2 | 4 | -15 | 12 | 56*
CCC(C)(C(=O)NC1CCCC1)N(Cc1ccco1)C(=O)c1ccc2c(c1)OCO2 (configuration not stated) | 10 | -9 | 16 | -10 | 0 | -34
CC(=O)Nc1cccc(NC(=O)CSc2ncc(C(=O)Nc3ccccc3)c(=O)n2C)c1 | 14 | 3 | 105* | 26 | 1 | 2
CCNC(=O)C1(C)CCN1C(=O)CCc1cccc(Cl)c1 (configuration not stated) | -4 | 5 | 2 | 2 | 2 | 10
SMILES | TROY signal inh | KKLEB cytotox | Peg3 prom inh | CF NFkB inh | HIF-2a inh | TWEAK-Fn14 inh
Cc1nc2nc(SCC(=O)NCCCN3CCCCCC3)nn2c(C)c1Cc1ccccc1Cl | -11 | 5 | -6 | -7 | 2 | -5
Cc1ccc(NC(=O)COc2ccccc2C(N)=O)cc1S(=O)(=O)N1CCCCCC1 | 44 | -14 | 13 | 20 | -12 | 58*
CCOC(=O)c1ccc(C(=O)NNC(=O)C2C3C=CC(C3)C2C(=O)O)cc1 (configuration not stated) | 5 | 7 | 7 | 4 | -3 | 8
CCOC(=O)c1c(-c2ccc(C)o2)csc1NC(=O)CN1CCN(CC)CC1 | 11 | -8 | 4 | 0 | -1 | -5
CCn1c(/N=C/c2ccccc2NS(=O)(=O)c2ccc(C)cc2)nc2ccccc21 | 3 | -16 | 24 | 61* | 14 | 27
COc1ccccc1C(CCNCc1ccc(N(C)C)cc1)c1ccc(OC(C)C)cc1 (configuration not stated) | 7 | -1 | 107* | 0 | 2 | -14
Cc1nn(C)c2ncc(C(=O)c3cc(F)ccc3O)cc12 | -23 | -8 | 14 | 11 | 13 | 0
COCCNc1nc(NCc2cccc(OC)c2)c2sc(-c3ccccc3)cc2n1 | -54 | -7 | 57* | 1 | -43 | -10
CCOc1cc(N2CCOCC2)c(OCC)cc1NC(=O)COC(=O)c1ccc(OC)c([N+](=O)[O-])c1 | 9 | -11 | 6 | 6 | -7 | -14
CC(=O)c1c(C)[nH]c(C(=O)OCCOc2ccccc2)c1C | 62* | -16 | 3 | -6 | -58 | -19
CCC(=O)Nc1ccc(-c2ccc(N3CCC(C)CC3)nn2)cc1 | 25 | 1 | -144 | -8 | -217 | -10
CN1CCN(CCCNC(=O)c2ccc(/C=C3\Sc4ccccc4N(Cc4ccc(F)cc4)C3=O)cc2)CC1 | -11 | -14 | 104* | -4 | -4 | -53
CN(C)c1ccc(CNC(=O)/C=C/[C@H]2O[C@@H](n3cnc4c(NC(=O)c5ccccc5)ncnc43)[C@H](O)[C@@H]2O)cc1 | -9 | -1 | -1 | -32 | -10 | -23
C=CCN(c1ccccc1)S(=O)(=O)c1cccc(C(=O)Nc2nnc(SCC)s2)c1 | 53* | -3 | 16 | -13 | 11 | 13
CCOC(=O)c1c(C)[nH]c(/C(C)=N/O)c1C | -1 | 2 | 9 | 3 | 1 | 10
O=C(c1cc2sccc2n1Cc1ccc(F)cc1)N1CCN(c2nc3ccccc3s2)CC1 | 30 | 4 | 29 | 2 | 8 | 65*
CCNC1=C(Cl)C(=O)c2ccccc2C1=O | -30 | -11 | -1 | 6 | 67* | 12
CC1CCC(NC(=O)CCC(=O)N2CC(C)Oc3ccccc32)CC1 (configuration not stated) | -22 | 7 | -210 | 3 | -250 | -22
CC(=O)Oc1ccc(C(=O)Nc2ccc(S(=O)(=O)NCC3CCCO3)cc2)cc1 (configuration not stated) | 51* | 3 | 4 | 15 | 26 | 42

Assay outcomes as filed in PubChem BioAssay.
